Activity calls are given as the source filed them.
Tests used:
[1] = test system: PRMT1 (protein arginine N-methyltransferase 1); assay: PRMT1 binders on small-molecule microarrays, primary screen, biochemical, small-molecule microarray, 635 nm fluorescence (AID 1088); conditions: small-molecule microarray binding, higher = more signal;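 note: binding of Prmt1 protein to compounds spotted on small-molecule microarray slides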
[2] = yeast growth modulation, basal conditions, primary screen, YJM789 clinical isolate, OD600, 24 h (AID 1089);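 note: growth of clinical yeast isolate S. cerevisiae YJM 789 seeded 1000 cells per well; test concentration not given here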; conditions: S. cerevisiae YJM789 growth, higher = more signal, called active from +8 up or from −8 down
[3] = fission yeast growth modulation, primary screen, strain 972, OD600, 24 h, no modulator (AID 1090);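 note: basal condition with compound alone and no growth modifier present; test concentration not given here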; conditions: S. pombe 972 growth, higher = more signal, called active from +8 up or from −8 down
[4] = S. cerevisiae growth modulation with rapamycin, primary screen, strain BY4716, OD600, 96 h (AID 1091); conditions: higher = more signal, called active from +8 up or from −8 down; note: test concentration not given here
[5] = target: Torsin-1A-interacting protein 2 (Homo sapiens) (UniProt Q8NFQ8); assay: LULL1 binders on small-molecule microarray, primary screen, cell lysate, human LULL1 lysate, 635/667 nm fluorescence (AID 1092); conditions: hLULL1 lysate binding, 635 nm fluorescence, higher = more signal;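 note: probe is lysate of COS7 cells overexpressing human LULL1; score merges per-feature 667 nm fluorescence with signal-to-noise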
Torsin-1A-interacting protein 2 (Homo sapiens), sequence (Q8NFQ8 whole entry, looked up): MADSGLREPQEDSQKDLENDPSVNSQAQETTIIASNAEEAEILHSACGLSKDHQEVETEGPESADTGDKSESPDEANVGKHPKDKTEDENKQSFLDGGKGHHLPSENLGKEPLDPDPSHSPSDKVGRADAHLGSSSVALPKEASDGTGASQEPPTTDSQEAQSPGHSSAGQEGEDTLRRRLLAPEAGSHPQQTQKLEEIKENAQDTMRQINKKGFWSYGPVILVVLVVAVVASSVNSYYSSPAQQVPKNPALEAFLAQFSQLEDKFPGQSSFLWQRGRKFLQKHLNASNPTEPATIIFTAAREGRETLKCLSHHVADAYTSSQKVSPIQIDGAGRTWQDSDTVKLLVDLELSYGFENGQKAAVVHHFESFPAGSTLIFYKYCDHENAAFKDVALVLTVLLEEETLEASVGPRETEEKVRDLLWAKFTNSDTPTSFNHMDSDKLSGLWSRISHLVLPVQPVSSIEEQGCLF

[6] = E. coli growth modulation, two-sided OD650, primary screen, E. coli filamentation project, strain DRC41, 24 h (AID 1093); conditions: OD650, 24 h, higher = more signal, called active from +8 up or from −8 down;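 note: MC1000 strain lacking acrAB efflux and sulA so SOS filamentation is blocked; test concentration not given here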
[7] = small-molecule microarray binders of probe aLefty2, primary screen, biochemical, biotinylated probe, 635/667 nm fluorescence (AID 1094); conditions: higher = more signal;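 note: score merges spot fluorescence near 667 nm with spot signal-to-noise ratio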
[8] = test system: Noggin (protein binding on small-molecule microarray); assay: Noggin binders on small-molecule microarray, primary screen, biochemical, 635/667 nm fluorescence (AID 1095); conditions: 635 nm fluorescence, higher = more signal;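 note: score merges 667 nm feature fluorescence with signal to noise over triplicate slides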
[9] = target: Neurogenic locus notch homolog protein 3 (Homo sapiens) (UniProt Q9UM47); assay: NOTCH3 binders on small-molecule microarray, primary screen, biochemical, 635/667 nm fluorescence (AID 1096); conditions: NOTCH3 binding, 635 nm fluorescence, higher = more signal
Neurogenic locus notch homolog protein 3 (Homo sapiens), sequence (Q9UM47 whole entry, looked up): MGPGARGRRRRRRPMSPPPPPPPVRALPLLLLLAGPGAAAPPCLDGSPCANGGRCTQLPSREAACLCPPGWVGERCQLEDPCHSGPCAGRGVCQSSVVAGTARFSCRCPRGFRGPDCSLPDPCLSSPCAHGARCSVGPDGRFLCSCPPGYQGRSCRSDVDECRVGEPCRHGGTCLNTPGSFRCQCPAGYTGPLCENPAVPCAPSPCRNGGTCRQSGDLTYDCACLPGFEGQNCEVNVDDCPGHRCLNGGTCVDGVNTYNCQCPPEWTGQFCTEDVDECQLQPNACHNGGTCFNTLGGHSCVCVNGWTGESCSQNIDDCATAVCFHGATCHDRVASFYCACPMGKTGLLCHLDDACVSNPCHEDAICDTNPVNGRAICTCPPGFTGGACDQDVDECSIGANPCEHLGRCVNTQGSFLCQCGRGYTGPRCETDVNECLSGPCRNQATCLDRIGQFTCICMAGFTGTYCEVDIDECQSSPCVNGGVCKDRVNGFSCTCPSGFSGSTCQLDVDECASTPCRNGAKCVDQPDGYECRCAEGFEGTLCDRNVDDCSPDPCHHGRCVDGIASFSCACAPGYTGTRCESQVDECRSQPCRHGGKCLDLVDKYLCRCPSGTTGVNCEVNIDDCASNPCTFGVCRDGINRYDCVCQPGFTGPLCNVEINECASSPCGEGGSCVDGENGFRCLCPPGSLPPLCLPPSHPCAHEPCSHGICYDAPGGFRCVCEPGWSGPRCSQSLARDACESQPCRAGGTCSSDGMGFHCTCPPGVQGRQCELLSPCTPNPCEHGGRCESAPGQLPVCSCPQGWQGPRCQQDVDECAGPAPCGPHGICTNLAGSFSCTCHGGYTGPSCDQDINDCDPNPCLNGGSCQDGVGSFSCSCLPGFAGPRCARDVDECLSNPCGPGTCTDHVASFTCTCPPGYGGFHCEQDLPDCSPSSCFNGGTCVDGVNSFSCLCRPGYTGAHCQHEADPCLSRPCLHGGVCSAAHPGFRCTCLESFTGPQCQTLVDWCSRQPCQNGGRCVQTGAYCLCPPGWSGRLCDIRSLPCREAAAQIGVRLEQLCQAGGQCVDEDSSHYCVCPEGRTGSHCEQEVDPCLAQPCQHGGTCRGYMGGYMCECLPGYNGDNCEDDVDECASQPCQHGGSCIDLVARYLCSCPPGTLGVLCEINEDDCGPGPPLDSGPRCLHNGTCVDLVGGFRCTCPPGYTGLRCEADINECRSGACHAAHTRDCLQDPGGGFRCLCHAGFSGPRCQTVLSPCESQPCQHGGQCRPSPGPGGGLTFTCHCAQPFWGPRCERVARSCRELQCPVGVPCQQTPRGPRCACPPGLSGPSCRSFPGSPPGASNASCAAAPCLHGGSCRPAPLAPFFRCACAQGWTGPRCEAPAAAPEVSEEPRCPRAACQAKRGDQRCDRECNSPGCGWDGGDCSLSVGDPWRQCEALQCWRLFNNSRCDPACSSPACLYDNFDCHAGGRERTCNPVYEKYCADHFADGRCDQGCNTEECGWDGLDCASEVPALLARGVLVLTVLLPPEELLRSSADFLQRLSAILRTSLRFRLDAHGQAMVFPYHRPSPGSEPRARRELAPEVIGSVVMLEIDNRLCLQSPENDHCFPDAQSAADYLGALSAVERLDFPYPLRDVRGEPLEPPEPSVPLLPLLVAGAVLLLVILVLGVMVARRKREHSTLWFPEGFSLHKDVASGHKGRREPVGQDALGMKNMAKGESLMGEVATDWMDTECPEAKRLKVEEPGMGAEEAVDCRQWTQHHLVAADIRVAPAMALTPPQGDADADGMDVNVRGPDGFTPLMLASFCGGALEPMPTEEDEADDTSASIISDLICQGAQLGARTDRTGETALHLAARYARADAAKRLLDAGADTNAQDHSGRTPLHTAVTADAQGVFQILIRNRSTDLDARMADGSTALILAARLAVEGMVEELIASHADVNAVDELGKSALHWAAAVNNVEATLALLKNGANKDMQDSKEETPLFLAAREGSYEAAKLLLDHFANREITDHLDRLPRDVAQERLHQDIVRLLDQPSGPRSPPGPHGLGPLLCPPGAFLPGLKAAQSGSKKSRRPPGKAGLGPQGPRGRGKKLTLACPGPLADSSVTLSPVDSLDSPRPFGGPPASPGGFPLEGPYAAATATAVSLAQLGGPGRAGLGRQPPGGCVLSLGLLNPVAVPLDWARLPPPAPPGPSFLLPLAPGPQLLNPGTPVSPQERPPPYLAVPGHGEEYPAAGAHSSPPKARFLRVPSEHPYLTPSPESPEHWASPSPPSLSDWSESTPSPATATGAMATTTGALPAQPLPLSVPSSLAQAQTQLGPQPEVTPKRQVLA

[10] = small-molecule microarray binders of probe aEGFR, primary screen, biochemical, biotinylated probe, 635/667 nm fluorescence (AID 1097); conditions: higher = more signal;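 note: probe is a biotinylated anti-EGFR antibody binding compounds printed on slides; score combines fluorescence near 667 nm and signal to noise of each spot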
[11] = test system: Plasmodium falciparum Sir2 (PF13_0152, Sir2A); assay: pfSir2 binders on small-molecule microarrays, primary screen, biochemical, small-molecule microarray, 635 nm fluorescence (AID 1098); conditions: small-molecule microarray binding, fluorescence 635 nm; higher = more signal;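 note: score merges spot fluorescence intensity with its signal-to-noise ratio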
[12] = small-molecule microarray binders of probe aDKK1, primary screen, biochemical, biotinylated probe, 635/667 nm fluorescence (AID 1099); conditions: higher = more signal;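 note: score merges 667nm spot fluorescence with signal to noise across triplicate slides; reference of the scale not given here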
[13] = small-molecule microarray binders of probe aCHRDL2, primary screen, biochemical, biotinylated probe, 635/667 nm fluorescence (AID 1100); conditions: higher = more signal
[14] = splicing luciferase reporter signal modulators, primary screen, spliceosome inhibition project, cell-based, HEK293, splice +/- reporter (AID 1101); conditions: luminescence, 24 h, higher = more signal, called active from +8 up or from −8 down;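 note: HEK293 cells carrying a splicing-competent luciferase reporter gene; test concentration not given here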
[15] = target: Fibroblast growth factor 10 (Homo sapiens) (UniProt O15520); assay: FGF10 binders on small-molecule microarrays, primary screen, biochemical, small-molecule microarray, 635 nm fluorescence (AID 1102); conditions: FGF10 binding, fluorescence 635 nm, higher = more signal
Fibroblast growth factor 10 (Homo sapiens), sequence (O15520 whole entry, looked up): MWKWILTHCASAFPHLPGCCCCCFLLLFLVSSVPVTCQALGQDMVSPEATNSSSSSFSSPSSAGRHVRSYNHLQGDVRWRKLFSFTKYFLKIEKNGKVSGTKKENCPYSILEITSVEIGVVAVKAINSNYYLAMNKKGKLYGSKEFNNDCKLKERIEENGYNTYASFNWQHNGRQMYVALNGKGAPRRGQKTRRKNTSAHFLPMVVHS

[16] = test system: glycogen synthase kinase-3 (GSK3A per assay name; protocol says GSK3B); assay: GSK3 binders on small-molecule microarrays, primary screen, biochemical, small-molecule microarray, 635 nm fluorescence, GSK3A (AID 1103); conditions: small-molecule microarray binding, fluorescence 635 nm; higher = more signal; note: the record names both GSK3A and GSK3B
[17] = target: Epidermal growth factor receptor (Homo sapiens) (UniProt P00533); assay: EGFR binders on small-molecule microarrays, primary screen, biochemical, small-molecule microarray, 635 nm fluorescence (AID 1104); conditions: EGFR binding, higher = more signal;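 note: score merges 667 nm emission intensity with spot signal to noise over triplicate slides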
Epidermal growth factor receptor (Homo sapiens), sequence (P00533 whole entry, looked up): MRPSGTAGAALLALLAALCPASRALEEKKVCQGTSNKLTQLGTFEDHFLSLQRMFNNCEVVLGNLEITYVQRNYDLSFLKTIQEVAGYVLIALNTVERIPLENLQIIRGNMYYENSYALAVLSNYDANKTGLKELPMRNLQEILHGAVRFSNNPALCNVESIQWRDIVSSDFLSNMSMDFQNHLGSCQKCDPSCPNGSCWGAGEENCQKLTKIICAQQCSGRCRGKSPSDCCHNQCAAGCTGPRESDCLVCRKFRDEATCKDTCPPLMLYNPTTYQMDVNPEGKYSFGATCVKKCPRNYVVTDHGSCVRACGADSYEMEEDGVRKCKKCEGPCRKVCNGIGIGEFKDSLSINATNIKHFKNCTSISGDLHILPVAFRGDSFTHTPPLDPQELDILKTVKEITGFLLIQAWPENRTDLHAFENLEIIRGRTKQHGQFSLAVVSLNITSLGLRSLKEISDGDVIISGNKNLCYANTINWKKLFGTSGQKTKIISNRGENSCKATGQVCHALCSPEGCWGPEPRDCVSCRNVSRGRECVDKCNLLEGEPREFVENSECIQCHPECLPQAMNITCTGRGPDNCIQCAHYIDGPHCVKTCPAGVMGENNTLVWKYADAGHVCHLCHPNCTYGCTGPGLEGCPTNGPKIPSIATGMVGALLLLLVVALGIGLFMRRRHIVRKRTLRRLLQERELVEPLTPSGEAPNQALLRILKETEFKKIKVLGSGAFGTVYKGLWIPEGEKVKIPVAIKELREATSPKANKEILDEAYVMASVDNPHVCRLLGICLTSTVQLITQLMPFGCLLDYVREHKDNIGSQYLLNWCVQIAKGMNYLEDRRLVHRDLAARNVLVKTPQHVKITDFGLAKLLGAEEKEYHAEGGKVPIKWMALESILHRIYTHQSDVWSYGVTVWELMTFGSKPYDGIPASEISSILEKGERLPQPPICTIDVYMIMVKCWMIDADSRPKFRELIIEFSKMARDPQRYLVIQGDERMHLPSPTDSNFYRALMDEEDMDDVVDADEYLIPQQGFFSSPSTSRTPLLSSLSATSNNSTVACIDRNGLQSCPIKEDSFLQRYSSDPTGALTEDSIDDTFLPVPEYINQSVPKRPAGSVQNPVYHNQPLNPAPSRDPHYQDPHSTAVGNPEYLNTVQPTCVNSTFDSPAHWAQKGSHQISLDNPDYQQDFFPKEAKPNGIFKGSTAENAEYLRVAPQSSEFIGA

[18] = target: Follistatin-related protein 3 (Homo sapiens) (UniProt O95633); assay: FSTL3 binders on small-molecule microarrays, primary screen, biochemical, small-molecule microarray, 635 nm fluorescence (AID 1105); conditions: FSTL3 binding, higher = more signal;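 note: score merges emission near 667 nm and signal to noise per printed spot across three slides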
Follistatin-related protein 3 (Homo sapiens), sequence (O95633 whole entry, looked up): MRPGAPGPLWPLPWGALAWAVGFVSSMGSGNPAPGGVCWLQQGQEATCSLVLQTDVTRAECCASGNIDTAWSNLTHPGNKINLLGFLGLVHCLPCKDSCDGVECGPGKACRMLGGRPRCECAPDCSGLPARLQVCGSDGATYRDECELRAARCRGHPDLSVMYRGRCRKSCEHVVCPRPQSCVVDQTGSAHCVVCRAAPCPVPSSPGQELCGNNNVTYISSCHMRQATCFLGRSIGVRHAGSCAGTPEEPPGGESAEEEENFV

[19] = target: Dickkopf-related protein 1 (Homo sapiens) (UniProt O94907); assay: DKK1 binders on small-molecule microarrays, primary screen, biochemical, small-molecule microarray, 635 nm fluorescence scan (AID 1106); conditions: DKK1 binding, higher = more signal;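 note: score merges emission near 667 nm with signal to noise over three replicate slides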
Dickkopf-related protein 1 (Homo sapiens), sequence (O94907 whole entry, looked up): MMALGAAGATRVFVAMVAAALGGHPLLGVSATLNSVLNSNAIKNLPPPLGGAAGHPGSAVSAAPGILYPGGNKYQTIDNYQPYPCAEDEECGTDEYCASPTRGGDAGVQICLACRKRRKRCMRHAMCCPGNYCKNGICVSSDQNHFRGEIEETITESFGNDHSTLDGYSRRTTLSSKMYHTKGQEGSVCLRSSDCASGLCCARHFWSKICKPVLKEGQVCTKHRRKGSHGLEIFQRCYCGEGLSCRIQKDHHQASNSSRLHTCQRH

[20] = test system: Inhibin beta A chain (activin A); assay: INHBA (activin A) binders on microarrays, primary screen, biochemical, small-molecule microarray, 635 nm fluorescence scan (AID 1107); conditions: small-molecule microarray binding, higher = more signal;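 note: mouse activin A protein probed at 4.33 µg/mL on printed slides; score merges bound-protein fluorescence near 667 nm with spot signal-to-noise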

| Structure (SMILES) | composite z-score [1] | z-score [2] | z-score [3] | z-score [4] | composite z-score [5] | z-score [6] | composite z-score [7] | composite z-score [8] | composite z-score [9] | composite z-score [10] | composite z-score [11] | composite z-score [12] | composite z-score [13] | z-score [14] | composite z-score [15] | composite z-score [16] | composite z-score [17] | composite z-score [18] | composite z-score [19] | composite z-score [20] |
| --- | --- | --- | --- | --- | --- | --- | --- | --- | --- | --- | --- | --- | --- | --- | --- | --- | --- | --- | --- | --- |
| COc1ccc(C(=O)Nc2cccc(CN3C(=O)[C@]4(O[C@H](CC(=O)N5Cc6ccccc6C[C@H]5CO)[C@@H]([Si](C)(C)c5ccc(OC)cc5)[C@@H]4C)c4ccccc43)c2)cc1 | 1.55 | 0.143 (inactive) | 1.46 (inactive) | 1.79 (inactive) | 0.906 | 2.31 (inactive) | -0.186 | 1.73 | 1.1 | -0.027 | 0.895 | -0.245 | -0.362 | -0.865 (inactive) | 0.946 | 0.955 | 1.24 | 1.42 | 1.34 | 1.21 |
| COC(=O)C(CC#Cc1ccc2c(c1)[C@]1(C(=O)N2)[C@H](C(=O)N2CCc3cc(OC)c(OC)cc3C2)[C@H]2C(=O)O[C@H](c3ccccc3)[C@H](c3ccccc3)N2[C@@H]1c1ccccc1OCCO)C(=O)OC | 1.54 | 2.06 (inactive) | 1.54 (inactive) | 3.78 (inactive) | 3.06 | 0.49 (inactive) | -0.0862 | 1.36 | 1.07 | 0.0457 | 1.3 | 0.581 | 0.623 | 0.234 (inactive) | 0.954 | 1.34 | 0.529 | 1.28 | 0.627 | -0.592 |
| C=C(COC)C(=O)CC[C@H](OC(=O)c1cccnc1)c1ccc(OCCO)cc1 | 1.52 | -0.191 (inactive) | -1.48 (inactive) | 0.535 (inactive) | 1.48 | 0.105 (inactive) | -0.155 | 1.22 | 0.78 | -0.113 | 0.745 | -0.163 | -0.139 | -0.319 (inactive) | 1.08 | 0.538 | 0.163 | 1.03 | 0.624 | 0.472 |
| CCCCCCc1nc(Cc2cc(OC)c(OC)c(OC)c2)cc2c1[Si](C(C)C)(C(C)C)O[C@H]2c1ccccc1 | 0.811 | 0.153 (inactive) | 0.87 (inactive) | 0.0217 (inactive) | -0.0751 | -1.41 (inactive) | -0.176 | 0.619 | 0.819 | -0.0975 | 0.268 | -0.333 | -0.511 | -0.189 (inactive) | 0.351 | 0.124 | 0.569 | 0.594 | 0.548 | 0.882 |
| NC(=O)N1C(=O)C2C(C1=O)C1C=C(CCCO)C2C(c2ccc(CN3CCCC3)cc2)N1Cc1sc2ccccc2c1Cl (stereo not given) | 0.634 | -0.75 (inactive) | -0.399 (inactive) | -1.27 (inactive) | 1.97 | 0.465 (inactive) | -0.208 | -0.275 | -0.348 | -0.112 | 0.0883 | -0.291 | 0.233 | -0.497 (inactive) | 0.528 | -0.42 | -0.243 | -0.744 | -0.29 | -0.0473 |
| Cc1ccc(C(C)CC(O)C2C=CC3C(=O)N(C)C(=O)C3N2Nc2ccccc2)o1 (stereo not given) | 1.55 | 0.121 (inactive) | 0.388 (inactive) | 0.651 (inactive) | 0.788 | -1.47 (inactive) | 0.0997 | 0.555 | 1.07 | -0.0167 | 0.84 | 0.169 | 0.778 | 1.27 (inactive) | 1.19 | 1.25 | 1 | 1.39 | 0.593 | 0.989 |
| C=C(C)[C@@H]1CC=C(C(O)C2C=CC3C(=O)N(c4ccccc4)C(=O)C3N2Nc2ccc([N+](=O)[O-])cc2)CC1 (stereo not given in full) | 1.55 | -0.0158 (inactive) | 0.348 (inactive) | 3.6 (inactive) | 3.57 | -1.96 (inactive) | -0.0357 | 0.939 | 1.05 | -0.0435 | -0.0606 | 0.32 | 0.822 | -0.682 (inactive) | 1.27 | 1.31 | 0.613 | 1.44 | -0.103 | 0.883 |
| Cc1ccc(S[C@]2(C(=O)NCCCN(C)C)CC(=O)N(C3Cc4ccccc4C3)[C@@H]2c2ccc(CO)cc2I)cc1 | 0.961 | -0.471 (inactive) | -2.87 (inactive) | 1.32 (inactive) | 1.14 | -0.42 (inactive) | -0.035 | -0.978 | -0.105 | -0.0828 | 1.58 | 0.182 | 0.932 | -1.53 (inactive) | -0.795 | -0.719 | -0.487 | -0.335 | -0.976 | 0.794 |
| CCCCCC1=C2CNC(CC(C)C)(C(=O)OC)C=C2C(C)C1=O (stereo not given) | 1.51 | 0.298 (inactive) | 0.421 (inactive) | 0.22 (inactive) | 2.87 | -0.415 (inactive) | 0.0887 | -0.272 | 0.225 | -0.126 | 0.452 | 0.72 | 0.952 | 5.08 (inactive) | 0.071 | -0.361 | -0.73 | -0.403 | -0.756 | 1.23 |
| CCOC(=O)C[C@H]1[C@H](OC(=O)c2ccccc2-c2ccccc2)[C@@H](NC(=O)C2CCCCC2)c2cc(OCCCO)ccc2N1C(=O)c1ccc2ccccc2n1 | 1.39 | 0.362 (inactive) | 0.233 (inactive) | 0.495 (inactive) | 1.34 | -1.06 (inactive) | 0.0569 | 0.431 | 0.89 | 0.0754 | 0.486 | -0.0483 | -0.334 | 0.0681 (inactive) | 0.679 | 0.452 | 0.27 | 0.845 | 0.483 | -0.286 |

Source: PubChem BioAssay
